Test results as given in PubChem BioAssay AID1159580 (chemical genetic matrix, 2015).
Screen size: about 5,500 compounds; about 2,000 (36%) were called active. Not shown: some 18% with an inconclusive outcome. Cut-off read from the data, not from the text of the source: active = normalized growth mostly below about 0.91 (no sharp cut-off); inconclusive = no clear call, values can overlap the other calls; inactive = mostly above about 0.92. The list shows a part of the results.

Test: chemical genetic growth profiling, strain panel (AID 1159580);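 note: tested at 20 µM; growth read once vehicle control cultures reached saturation at 30 °C; 1 = growth at the plate median or of vehicle wells; lower values mean less growth of the strain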
Details: S. cerevisiae deletion strains, growth OD

Measured: normalized growth

COc1cc(NC(=S)N(C)C)c(OC)cc1Cl
inactive: locus YAR019C, strain CDC15, active compounds read low 0.984 | locus YBL105C, strain PKC1, active compounds read low 0.987 | locus YBR135W, strain CKS1, active compounds read low 0.996 | locus YBR136W, strain MEC1, active compounds read low 0.977 | locus YBR160W, strain CDC28, active compounds read low 0.991 | locus YDL017W, strain CDC7, active compounds read low 0.985 | locus YDL028C, strain MPS1, active compounds read low 0.987 | locus YDL101C, strain DUN1, active compounds read low 0.991 | locus YDL108W, strain KIN28, active compounds read low 0.996 | locus YDL132W, strain cdc53, active compounds read low 0.999 | locus YDL214C, strain PRR2, active compounds read low 0.984 | locus YDR052C, strain DBF4, active compounds read low 0.992 | locus YDR054C, strain cdc34, active compounds read low 0.983 | locus YDR226W, strain ADK1, active compounds read low 0.987 | locus YDR477W, strain SNF1, active compounds read low 0.979 | locus YER123W, strain YCK3, active compounds read low 0.978 | locus YER133W, strain GLC7, active compounds read low 0.99 | locus YFL009W, strain cdc4, active compounds read low 0.99 | locus YFL029C, strain CAK1, active compounds read low 0.983 | locus YFR003C, strain YPI1, active compounds read low 0.99 | locus YFR019W, strain FAB1, active compounds read low 0.971 | locus YFR028C, strain CDC14, active compounds read low 0.995 | locus YGR040W, strain KSS1, active compounds read low 0.974 | locus YGR052W, strain FMP48, active compounds read low 1.07 | locus YGR092W, strain DBF2, active compounds read low 0.992 | locus YHR030C, strain SLT2, active compounds read low 0.977 | locus YHR079C, strain IRE1, active compounds read low 0.984 | locus YHR082C, strain KSP1, active compounds read low 1.03 | locus YHR205W, strain SCH9, active compounds read low 0.963 | locus YIL147C, strain SLN1, active compounds read low 0.984 | locus YJL095W, strain BCK1, active compounds read low 0.982 | locus YJL128C, strain PBS2, active compounds read low 0.976 | locus YJL157C, strain FAR1, active compounds read low 0.997 | locus YJR016C, strain ILV3, active compounds read low 0.993 | locus YJR066W, strain TOR1 (second series), active compounds read low 0.967 | locus YJR066W, strain TOR1, active compounds read low 1 | locus YKL048C, strain ELM1, active compounds read low 0.991 | locus YKL067W, strain YNK1, active compounds read low 0.991 | locus YKL101W, strain HSL1, active compounds read low 0.971 | locus YKL193C, strain SDS22, active compounds read low 0.986 | locus YKL203C, strain TOR2, active compounds read low 1.03 | locus YLR113W, strain HOG1, active compounds read low 0.932 | locus YLR133W, strain CKI1, active compounds read low 0.987 | locus YLR403W, strain SFP1, active compounds read low 0.986 | locus YML070W, strain DAK1, active compounds read low 0.974 | locus YMR001C, strain CDC5, active compounds read low 0.985 | locus YMR205C, strain PFK2 (second series), active compounds read low 0.988 | locus YMR277W, strain FCP1, active compounds read low 0.997 | locus YNL006W, strain LST8, active compounds read low 0.984 | locus YNL020C, strain ARK1, active compounds read low 0.991 | locus YNL161W, strain CBK1, active compounds read low 0.982 | locus YNL183C, strain NPR1, active compounds read low 0.968 | locus YNL207W, strain RIO2, active compounds read low 0.987 | locus YNL222W, strain SSU72, active compounds read low 0.992 | locus YNL307C, strain MCK1 (second series), active compounds read low 1 | locus YOL078W, strain AVO1, active compounds read low 0.991 | locus YOL136C, strain PFK27, active compounds read low 0.984 | locus YOR061W, strain CKA2, active compounds read low 0.996 | locus YOR119C, strain RIO1, active compounds read low 1.01 | locus YOR231W, strain MKK1, active compounds read low 0.968 | locus YOR329C, strain SCD5, active compounds read low 0.984 | locus YPL031C, strain PHO85, active compounds read low 0.976 | locus YPL153C, strain RAD53, active compounds read low 0.97 | locus YPL204W, strain HRR25, active compounds read low 0.991 | locus YPL209C, strain IPL1, active compounds read low 0.988 | locus YPL256C, strain CLN2, active compounds read low 0.948 | locus YPR025C, strain CCL1, active compounds read low 0.999 | locus YPR106W, strain ISR1, active compounds read low 0.993 | locus YPR111W, strain DBF20, active compounds read low 0.996 | strain NNK1, active compounds read low 1 | strain TSCII, active compounds read low 0.989
